Screening data: PubChem, Broad Institute
Only a sample is shown.
aSyn 5UTR act: Activators working through SNCA 5'UTR binding (MLPCN); alpha-synuclein 5'UTR reporter, activators screen; activity score, % (tested at 7.5 µM), hits read low; 300,000 tested, 7.1% active; AID 1814; in the data active = activity score below about -60%
Numbers stand for hits; – = inactive.

SMILES	aSyn 5UTR act
Cc1ccc(C(=O)NCCc2csc(-c3cccnc3)n2)cc1	-77
O=C(COC(=O)c1ccc(-c2nnc(-c3ccccc3)o2)cc1)c1ccccc1	-126
COc1cc(/C=N/Nc2ccccn2)ccc1OCC(C)C	-127
Cc1cc(C)c2c3c(sc2n1)C(c1cccc(F)c1)C(C#N)=C(N)O3 (configuration not stated)	-76.0
CC(=O)c1c(C)nc(-c2ccccc2)nc1N	-72
Cc1cccc(NC(=S)N=Nc2c(O)n(C)c3ccc(S(=O)(=O)N4CCOCC4)cc23)c1	–
COCCN(C(C)=O)c1nnc(-c2ccccn2)s1	-65.5
COc1ccc(NC(=O)/C(Cl)=C(/Cl)S(=O)Cc2ccccc2)cn1 (configuration not stated)	–
Cc1ccc(C(=O)NC2CCCCC2)cc1	-94
COc1cccc2oc(-c3ccco3)cc(=O)c12	-94
O=C(Cc1cccs1)Nc1nnc(-c2ccc(F)cc2)s1	-76
N#Cc1cccc(-c2nnc(SCc3ccccc3C#N)o2)c1	-65.2
O=C(Nc1ccc(F)cc1F)Nc1ccc(F)cc1F	-87
CC(=O)C1=C(O)C(=O)N(c2ccc(Br)cn2)C1c1ccc(Br)cc1 (configuration not stated)	-101
COc1ccc(C(=O)NNC(=O)c2cccc(F)c2)cc1	-82
CCNC(=O)NC(=O)COc1ccccc1C#N	-89
COc1cc(OC)cc(-c2nc(-c3ccc(Br)cc3)no2)c1	-164
COc1ccc(OCc2cc(C(=O)N3CCN(C4CCCC4)CC3)no2)c(Cl)c1	-80
O=C(NC1CCCC1)c1noc2c1CCCCC2	-134.5
Nc1c(C(=O)NCC2CCCO2)c2nc3ccccc3nc2n1-c1ccccc1 (configuration not stated)	–
CCc1ccc(-c2cc(N)n(-c3ccccc3)n2)cc1	-121.0
Cc1cc(C(=O)Nc2sc3c(c2C#N)CCC(C)C3)cs1 (configuration not stated)	-103
S=C(NCc1ccccc1)NNc1nc2ccccc2[nH]1	-74
CCOC(=O)C1CCCN(C(=O)c2ccc3oc(CCc4ccccc4)nc3c2)C1 (configuration not stated)	-72.2
Cc1ccc2nc(SCC(=O)N3CCOCC3)[nH]c2c1	-89
SMILES	aSyn 5UTR act
c1ccc2nc(-c3nc4ccccc4[nH]3)ccc2c1	–
CC(C)(O)C#Cc1ccc(C(=O)NC2CCCCC2)s1	-97.9
Nc1ccccc1C(=O)/C=C/c1ccc2c(c1)OCO2	-340.3
O=[N+]([O-])c1cccc(N2Cc3ccccc3C2)c1	-113.3
Cc1[nH][nH]c(=O)c1C(c1c(C)[nH][nH]c1=O)c1cn(Cc2ccc(Cl)c(Cl)c2)c2ccccc12	–
CCOC(=O)C1CCN(c2c(Nc3ccc4c(c3)OCCO4)c(=O)c2=O)CC1	-78.0
O=C(NNc1c(F)c(F)cc(F)c1F)c1cc2ccccc2oc1=O	-122
CCNC(=S)Nc1ccc(-c2nc3ccccc3[nH]2)cc1	-161
CC1(C)CC(=O)c2cnc(N3CCc4ccccc4C3)nc2C1	-218
CCOC(=O)c1ccc(COC(=O)c2ccc(-c3nnc(-c4ccccc4)o3)cc2)o1	-91
Cc1ccc2[nH]c3ccccc3c(=O)c2c1	-93
CC(O)CNc1nc2sc3c(c2c(=O)n1CCc1ccccc1)CCCCC3 (configuration not stated)	-71.6
Cc1nn(-c2ccc(C(=O)O)cc2)c(N)c1-c1ccccc1	-179
O=C(Nc1cc2c(cc1C(=O)O)OCCCO2)c1ccc(C(F)(F)F)cc1	-94
Cc1cc(N2CCCCC2)nc(SCC(=O)c2ccccc2)n1	-119.1
COCCN1CN=C(Nc2nc3ccccc3o2)NC1	-83
Clc1ccccc1N/N=C/c1ccc2c(c1)OCO2	-176
Cc1ccc(NC(=O)C(=O)NCC2CCCO2)cc1 (configuration not stated)	-85
CC1=Nc2cc(C(=O)NCCCOC(C)C)ccc2Sc2ccc(C)cc21	–
COc1cc(NC(=O)c2cccs2)cc(OC)c1	-90
CCOc1cc(/C=C/C(=O)c2ccc(O)cc2)ccc1OCC(=O)N(C)C	-94
CCOc1ccc(NC(=S)NCc2nc3ccccc3[nH]2)cc1	-69
CCCNC(=O)Cn1cnc2sc(C(=O)Nc3ccc4c(c3)OCO4)c(C)c2c1=O	-63.5
CCOC(=O)C1CCN(C(=O)C2CCN(c3ncnc4c3nc3n4CCCCC3)CC2)CC1	-108
CCCCOC(=O)Nc1ccc(C)c(Cl)c1	-164
SMILES	aSyn 5UTR act
CCC1=NN2C(=N)/C(=C\c3ccc(OCCOc4ccccc4)c(OC)c3)C(=O)N=C2S1	-125.0
CS(=O)(=O)c1nc(S(=O)(=O)c2ccc(Cl)cc2)c(N2CCOCC2)s1	-74.9
Cc1ccc(N2C(=O)c3ccc(N)cc3C2=O)cc1C	-131
CC(C)c1ccc(NC(=S)Nc2ccc3cn[nH]c3c2)cc1	-93.9
O=C(Nc1ccccc1F)Oc1cccc(OC(=O)Nc2ccccc2F)c1	-108
CC1C(O)=C(c2nc3ccccc3[nH]2)C(=N)N1c1ccccc1 (configuration not stated)	-131.1
Cc1ccccc1S(=O)(=O)Cc1ccc(C(=O)N2CCN(c3cccc(C)c3C)CC2)o1	–
Clc1ccc(-c2ncc3ccccn23)cc1	-104
CCC(C(=O)O/N=C(\N)c1cccc(C)c1)c1ccccc1 (configuration not stated)	-88
COc1ccc2nc(NC(=O)CSc3cn[nH]n3)sc2c1	-67.6
Cc1nc2ccc(-c3ccccc3)cc2o1	-79.1
c1ccc(-c2noc(-c3cccnc3)n2)cc1	-198
CC(=O)c1c(C)[nH]c(C(=O)CSc2ccc(F)cc2)c1C	-182
COc1cccc(C(=O)Nc2ccc(F)cc2F)c1	-114
O=C(Nc1ccccn1)c1cc2cc([N+](=O)[O-])ccc2s1	-158
Cn1ccc(C(=O)Oc2ccc(C(=O)Nc3ccc(F)cc3F)cc2)n1	-122
O=C(NCCN1CCOCC1)c1noc2c1CCc1ccccc1-2	-104
COc1cnc(-c2ccccn2)nc1N(C)C	–
Cc1ccccc1COc1ccc(/C=C(\C#N)C(N)=O)cc1	-105
C/C(=N\NC(=O)c1nn(C)c(C)c1Br)c1ccc(NC(=O)c2ccccc2F)cc1	-68.5
COc1ccc(Br)c(-c2nnc(CS(=O)(=O)c3ccccc3)o2)c1	-85.0
O=C(Nc1cccc([N+](=O)[O-])c1)C(=O)N1CCCCC1	-151
O=C(Nc1ccc2c(c1)OCO2)OCc1ccccc1	-123
CC(C)(C)c1ccc(N2C(=O)Cc3c2nc(N)c(C#N)c3N)cc1	-108.9
CC(=O)c1cc2c(cc1NC(=O)c1ccc(C)cc1)OCO2	-101
SMILES	aSyn 5UTR act
Cc1ccc(C(=O)O/N=C(\N)c2ccccn2)c(C)c1	–
Oc1ccccc1/C=N/Nc1cccc2cccnc12	-233.8
COc1cccc(-c2cc(C(=O)N3CCc4ccccc4C3)[nH]n2)c1	-68
Cc1cccc(/C=C/C(=O)c2ccc(NC3=NCCCS3)cc2)c1	-220
Nc1ccc(C(=O)N/N=C/c2cn(Cc3ccc(F)cc3)c3ccccc23)cc1	–
O=C(Nc1ccc(C(F)(F)F)cc1)c1ccc2nc[nH]c2c1	-78
O=C(Nc1ccc(-c2cn3ccsc3n2)cc1)C1CC1	-159.2
CCOC(=O)c1ccc(NC(=O)c2cc3c(s2)CCC3)cc1	-154
COc1ccc(-c2cn(Cc3ccc(C)cc3)nn2)cc1	-107.6
O=C(Cc1cccc2ccccc12)Nc1ccc(-c2cc3ccccc3oc2=O)cc1	–
CCCCSc1nnc(-c2ccc(C)cc2)n1C	-109
N/C(=N\c1nc2c(c(=O)[nH]1)CCC2)Nc1cccc2ccccc12	-70.9
Cc1ccnc(NC(=O)c2cccc(S(=O)(=O)N3CCCc4ccccc43)c2)c1	-128.5
CCOC(=O)c1ccc(-c2nnc(-c3ccc(Cl)cc3Cl)o2)cc1	-207
COc1cc(Cl)cc(/C=C/c2ccc3ccccc3n2)c1OC(C)=O	-126.7
COc1ccc(NC(=O)c2cnc3sccn3c2=O)cc1	-132.8
